The nature of test [1]: qHTS assay to identify small molecule antagonists of the progesterone receptor (PR) signaling pathway - cell viability counter screen (AID 1346798). Also: nearly all actives have a fitted effect of over 50% in size. Also: potency is read from the fitted curve at half-maximal effect. In short, it runs like this: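 PR-UAS-bla HEK293T cells, 3,000/well in 2% charcoal-stripped FBS medium, dosed with compounds plus R5020 agonist and incubated 16 h at 37C. Viability then measured in the same wells by CellTiter-Glo luminescence after 30 min at RT.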
On the technique in general: qHTS replaces the single test concentration by a dilution series.

Test [2] in a line: qHTS assay to identify small molecule agonists of the progesterone receptor (PR) signaling pathway - cell viability counter screen (AID 1346799; calls by dose curve; also: % is scaled to controls: 0 for no effect and ±100 for the full control effect; nearly all actives have a fitted effect of over 45% in size). In short, it runs like this: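 Counter screen in the PR-UAS-bla HEK293T wells (2% charcoal-stripped FBS, 16 h compound exposure at 37 C) after the bla read. CellTiter-Glo added, 30 min at room temperature, luminescence read as cell viability.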

Test [3] can be described thus: qHTS assay to identify small molecule antagonists of the TGF-beta/Smad signaling pathway - cell viability counter screen (AID 1346824). Also: % is scaled to controls: 0 for no effect and ±100 for the full control effect; nearly all actives have a fitted effect of over 50% in size. In short, it runs like this:
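Cytotoxicity counter-screen run in the same wells as the beta-lactamase Smad reporter read: CellTiter-Glo luminescence after 30 min at room temperature. HEK 293T SBE-bla cells had 5 hr compound exposure at 37 C with TGF-beta1 (0.25 ng/mL stock).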

Test [4] is described as follows: qHTS assay to identify small molecule agonists of the TGF-beta/Smad signaling pathway - cell viability counter screen (AID 1346829). Also: top concentration of the series differs between compounds; % is scaled to controls: 0 for no effect and ±100 for the full control effect; nearly all actives have a fitted effect of over 45% in size. In short, it runs like this:
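CellTiter-Glo luminescence readout; SBE-bla HEK 293T cells, overnight plating, compound 5 hr at 37 C/5% CO2, then bla substrate 2 hr RT, then CellTiter-Glo 30 min RT.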

The nature of test [5]: qHTS assay to identify small molecule agonists of the TGF-beta/Smad signaling pathway (AID 1346859; active = well fitted activation curve with a large enough effect in the signal ratio in the repeat runs, not every such curve was filed as active; the % refers to the signal ratio; also: series mostly up to about 77 µM; % is scaled to controls: 0 for no effect and ±100 for the full control effect). In short, it runs like this: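 SBE-bla HEK293T cells plated overnight, then compound exposure for 5 h at 37 C. Beta-lactamase reporter read with LiveBLAzer B/G FRET substrate after 2 h at room temperature, fluorescence at 405 nm excitation, 460/530 nm emission.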
The target in test [6] is Thyrotropin-releasing hormone receptor (Homo sapiens) (UniProt P34981). As to the kind of experiment: qHTS assay to identify small molecule antagonists of the thyrotropin-releasing hormone receptor (TRHR) signaling pathway (AID 1346877; active = well fitted inhibition curve with a large enough effect in the repeat runs, not every such curve was filed as active; also: series mostly up to about 51 µM; % is scaled to controls: 0 for no effect and ±100 for the full control effect). In short, it runs like this: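 Screening used HEK293 cells engineered with TRHR, with a brief 5 min room-temperature compound exposure preceding addition of TRH to 1 nM. The read-out was kinetic calcium-dye fluorescence, concentration-response from 15 doses in triplicate.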
Sequence of Thyrotropin-releasing hormone receptor (Homo sapiens) (P34981 whole entry, looked up): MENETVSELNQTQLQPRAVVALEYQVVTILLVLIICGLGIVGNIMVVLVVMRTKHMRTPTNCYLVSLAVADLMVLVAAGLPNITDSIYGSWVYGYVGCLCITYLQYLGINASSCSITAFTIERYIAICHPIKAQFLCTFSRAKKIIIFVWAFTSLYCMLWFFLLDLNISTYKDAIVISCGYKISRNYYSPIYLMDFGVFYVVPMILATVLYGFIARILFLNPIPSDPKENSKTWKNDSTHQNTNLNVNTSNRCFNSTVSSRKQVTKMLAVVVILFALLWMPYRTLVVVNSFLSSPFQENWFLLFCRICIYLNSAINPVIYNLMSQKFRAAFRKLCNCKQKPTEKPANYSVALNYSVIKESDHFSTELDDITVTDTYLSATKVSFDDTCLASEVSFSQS

Test [7] has the same target. As to the kind of experiment: qHTS assay to identify small molecule agonists of the thyrotropin-releasing hormone receptor (TRHR) signaling pathway (AID 1346891; calls by dose curve; also: series mostly up to about 58 µM; % is scaled to controls: 0 for no effect and ±100 for the full control effect). In short, it runs like this:
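HEK293 cells expressing TRHR plated 18 h at 37 C/5% CO2, calcium dye-loaded 2 h at 37 C, then compound added (agonist mode); kinetic calcium fluorescence read 3 min at 1 s intervals; 15 concentrations in triplicate.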

A short description of test [8]: Caspase-3/7 induction in HepG2 cells by small molecules, qHTS assay (AID 1346978). Also: % is scaled to controls: 0 for no effect and ±100 for the full control effect; nearly all actives have a fitted effect of over 15% in size. In short, it runs like this:
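Caspase-3/7 induction was measured by Caspase-Glo 3/7 luminescence (30 min, room temperature) after a 17 hr compound exposure of wild-type HepG2 cells seeded at 2,000 per well and pre-incubated 5 hr.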

Test [9] in a line: Caspase-3/7 induction in CHO-K1 cells by small molecules, qHTS cell viability counter screen (AID 1346979). Also: nearly all actives have a fitted effect of over 35% in size. Also: potency is read from the fitted curve at half-maximal effect. In short, it runs like this: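 Wild-type CHO-K1 cells (1,500/well) treated with compound after 5 h plating; after 16 h at 37C, viability read as CellTiter-Fluor fluorescence following 1 h reagent incubation, in the same wells as the caspase read.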
A short description of test [10]: Caspase-3/7 induction in CHO-K1 cells by small molecules, qHTS assay (AID 1346980). Also: % is scaled to controls: 0 for no effect and ±100 for the full control effect; nearly all actives have a fitted effect of over 15% in size. In short, it runs like this:
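Luminescent Caspase-Glo 3/7 read (30min, room temperature) quantified apoptosis induction. Cells were wild-type CHO-K1, treated with compound for 17hr at 37 C and 5% CO2.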

Test [11] has as its target Nuclear receptor subfamily 1 group I member 2 (Homo sapiens) (UniProt O75469). As to the kind of experiment: Human pregnane X receptor (PXR) small molecule agonists, qHTS assay (AID 1346982). Also: nearly all actives have a fitted effect of over 35% in size. Also: potency is read from the fitted curve at half-maximal effect. As to activation: % is scaled to controls: 0 for no effect and ±100 for the full control effect. In short, it runs like this:
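We seeded PXR-Luc HepG2 cells in assay medium containing 5% charcoal-stripped FBS, added compounds 5 hr later, incubated 24 hr, and read luminescence with ONE-Glo reagent.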

Test [12] addresses Cytochrome P450 2D6 (Homo sapiens) (UniProt P10635). As to the kind of experiment: Cytochrome P450 Family 2 Subfamily D Member 6 (CYP2D6) small molecule antagonists: luciferase reporter qHTS assay (AID 1671196). Also: series mostly up to about 120 µM; % is scaled to controls: 0 for no effect and ±100 for the full control effect; nearly all actives have a fitted effect of over 50% in size. In short, it runs like this: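 Luminescence (RLU), read 20 min after detection reagent, indicated CYP2D6 conversion of proluciferin to luciferin during a 1 h NADPH-dependent reaction at room temperature.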

Test [13] addresses Cytochrome P450 2C19 (Homo sapiens) (UniProt P33261). As to the kind of experiment: Cytochrome P450 Family 2 Subfamily C Member 19 (CYP2C19) small molecule antagonists: luciferase reporter qHTS assay (AID 1671197). Also: nearly all actives have a fitted effect of over 65% in size. Also: potency is read from the fitted curve at half-maximal effect. In short, it runs like this:
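Enzyme-substrate mix with proluciferin substrate (P450-Glo CYP2C19 system) preincubated with compounds 10 min at room temperature; NADPH regeneration solution added, 37C for 1 h; detection reagent stops reaction, luminescence read after 20 min. Ketoconazole positive control.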
(In a reporter assay the amount or activity of a reporter protein is the signal.)

For test [14], the target named is Progesterone receptor (Homo sapiens) (UniProt P06401). As to the kind of experiment: qHTS assay to identify small molecule agonists of the progesterone receptor (PR) signaling pathway (AID 1346784; calls by dose curve; also: % is scaled to controls: 0 for no effect and ±100 for the full control effect; nearly all actives have a fitted effect of over 30% in size). In short, it runs like this:
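PR-UAS-bla HEK 293T cells (beta-lactamase reporter under UAS) in 2% charcoal-stripped FBS, dosed with 23 nL compound after 6 hr, incubated 16hr at 37C. LiveBLAzer B/G FRET substrate added, fluorescence read after 2 hours.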

A short description of test [15]: Human pregnane X receptor (PXR) small molecule agonists, qHTS cell viability counter screen (AID 1346977). Also: % is scaled to controls: 0 for no effect and ±100 for the full control effect; nearly all actives have a fitted effect of over 50% in size. In short, it runs like this:
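PXR-Luc HepG2 cells (2,000/well, 5% charcoal-stripped FBS) preincubated 5 hr, then exposed to compounds 24 hr at 37 C. Viability read in the same wells by CellTiter-Fluor fluorescence, reagent added at 23 hr, 1 hr incubation.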

Test [16] can be described thus: Caspase-3/7 induction in HepG2 cells by small molecules, qHTS cell viability counter screen (AID 1346981). Also: series mostly up to about 92 µM; % is scaled to controls: 0 for no effect and ±100 for the full control effect; nearly all actives have a fitted effect of over 30% in size. In short, it runs like this: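 Multiplexed with the caspase-3/7 assay: HepG2 cells, 16 hr compound treatment, CellTiter-Fluor viability detection by fluorescence.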
In test [17] the target is Progesterone receptor (Homo sapiens) (UniProt P06401). As to the kind of experiment: qHTS assay to identify small molecule antagonists of the progesterone receptor (PR) signaling pathway (AID 1346795; active = well fitted inhibition curve with a large enough effect in the signal ratio in the repeat runs, not every such curve was filed as active; the % refers to the signal ratio; also: potency is read from the fitted curve at half-maximal effect). In short, it runs like this:
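PR-UAS-bla HEK293T cells with beta-lactamase reporter under UAS control, in 2% charcoal-stripped FBS, treated with compounds plus 1 nM promegestone (R5020, final) for 16 hr at 37C. Read-out: FRET beta-lactamase substrate fluorescence after 2 hr at room temperature.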

Test [18] has as its target Nuclear receptor subfamily 1 group I member 2 (Rattus norvegicus) (UniProt Q9R1A7). As to the kind of experiment: Rat pregnane X receptor (rPXR) activation by small molecules, qHTS assay (AID 1346983). Also: % is scaled to controls: 0 for no effect and ±100 for the full control effect; nearly all actives have a fitted effect of over 20% in size. Conditions: rPXR luciferase reporter cells, One-Glo luminescence, 24 h; hits give high values. In short, it runs like this:
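Luminescent readout (One-Glo luciferase, 30 min room temperature) followed 24 hr compound treatment at 37 C of rPXR cells plated 2,000 per well and preincubated 5hr; qHTS format with compounds delivered in DMSO.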

Structures are written as SMILES. Where “and” joins values, the source holds several entries; their conditions need not be identical. Identical values can stand only once. Values without a mark were called inactive. Results filed as inconclusive are left out. Calls of active or inactive are those of the source. Unless noted, calls follow the shape of the dose curve; as a rule, active = well fitted curve in the direction sought with a large enough effect in the repeat runs; inconclusive = weak or mixed curves; inactive = no such curve, though single readings can be large; an effect the other way counts as inactive or inconclusive.

Sequence of Cytochrome P450 2D6 (Homo sapiens) (P10635 whole entry, looked up): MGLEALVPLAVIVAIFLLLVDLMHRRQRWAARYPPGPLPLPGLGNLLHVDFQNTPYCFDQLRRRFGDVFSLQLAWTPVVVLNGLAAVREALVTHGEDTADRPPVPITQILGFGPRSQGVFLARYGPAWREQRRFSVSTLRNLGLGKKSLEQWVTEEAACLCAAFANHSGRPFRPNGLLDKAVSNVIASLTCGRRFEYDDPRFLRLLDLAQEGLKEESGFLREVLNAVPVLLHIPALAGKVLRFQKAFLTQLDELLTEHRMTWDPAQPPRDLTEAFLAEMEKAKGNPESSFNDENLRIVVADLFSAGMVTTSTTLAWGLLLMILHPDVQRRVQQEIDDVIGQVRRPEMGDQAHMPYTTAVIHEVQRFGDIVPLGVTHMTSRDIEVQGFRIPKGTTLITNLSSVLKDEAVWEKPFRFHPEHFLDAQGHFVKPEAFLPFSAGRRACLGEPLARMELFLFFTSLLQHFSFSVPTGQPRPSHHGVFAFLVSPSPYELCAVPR
Sequence of Progesterone receptor (Homo sapiens) (P06401 whole entry, looked up): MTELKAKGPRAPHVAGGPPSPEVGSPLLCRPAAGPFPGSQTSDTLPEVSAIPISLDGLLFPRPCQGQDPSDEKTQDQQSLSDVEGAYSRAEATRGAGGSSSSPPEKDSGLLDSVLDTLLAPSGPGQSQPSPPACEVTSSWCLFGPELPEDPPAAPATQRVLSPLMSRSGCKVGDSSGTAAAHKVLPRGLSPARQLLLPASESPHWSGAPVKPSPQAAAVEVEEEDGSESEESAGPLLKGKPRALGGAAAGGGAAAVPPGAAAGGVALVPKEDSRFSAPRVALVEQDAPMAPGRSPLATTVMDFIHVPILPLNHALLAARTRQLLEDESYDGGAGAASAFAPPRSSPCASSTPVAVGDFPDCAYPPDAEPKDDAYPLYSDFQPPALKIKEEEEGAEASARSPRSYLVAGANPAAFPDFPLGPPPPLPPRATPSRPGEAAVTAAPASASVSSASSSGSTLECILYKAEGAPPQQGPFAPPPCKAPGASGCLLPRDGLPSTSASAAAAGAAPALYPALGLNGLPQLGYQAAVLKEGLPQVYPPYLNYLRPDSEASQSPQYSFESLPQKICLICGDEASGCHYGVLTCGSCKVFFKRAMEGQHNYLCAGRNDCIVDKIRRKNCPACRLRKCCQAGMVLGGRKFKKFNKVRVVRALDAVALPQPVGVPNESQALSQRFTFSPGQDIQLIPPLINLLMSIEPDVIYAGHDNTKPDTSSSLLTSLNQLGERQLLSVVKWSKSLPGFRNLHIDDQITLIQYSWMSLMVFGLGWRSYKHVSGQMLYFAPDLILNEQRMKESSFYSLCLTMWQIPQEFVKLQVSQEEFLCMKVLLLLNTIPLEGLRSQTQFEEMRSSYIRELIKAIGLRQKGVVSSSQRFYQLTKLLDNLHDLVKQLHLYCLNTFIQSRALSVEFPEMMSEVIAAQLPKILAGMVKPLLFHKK
Sequence of Cytochrome P450 2C19 (Homo sapiens) (P33261 whole entry, looked up): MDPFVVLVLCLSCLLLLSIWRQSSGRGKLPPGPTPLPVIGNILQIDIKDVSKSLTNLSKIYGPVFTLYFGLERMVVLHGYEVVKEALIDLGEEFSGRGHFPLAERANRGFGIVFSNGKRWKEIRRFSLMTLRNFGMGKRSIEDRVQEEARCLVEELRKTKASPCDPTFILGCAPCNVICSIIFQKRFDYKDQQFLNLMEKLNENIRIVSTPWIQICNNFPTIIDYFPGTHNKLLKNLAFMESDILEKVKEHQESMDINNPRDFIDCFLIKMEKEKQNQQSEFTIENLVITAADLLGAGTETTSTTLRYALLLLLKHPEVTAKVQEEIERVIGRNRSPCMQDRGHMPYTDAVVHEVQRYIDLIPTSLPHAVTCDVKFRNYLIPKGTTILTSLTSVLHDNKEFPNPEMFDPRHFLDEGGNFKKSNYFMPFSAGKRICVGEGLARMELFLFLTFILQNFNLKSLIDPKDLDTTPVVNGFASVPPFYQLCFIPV
Sequence of Nuclear receptor subfamily 1 group I member 2 (Homo sapiens) (O75469 whole entry, looked up): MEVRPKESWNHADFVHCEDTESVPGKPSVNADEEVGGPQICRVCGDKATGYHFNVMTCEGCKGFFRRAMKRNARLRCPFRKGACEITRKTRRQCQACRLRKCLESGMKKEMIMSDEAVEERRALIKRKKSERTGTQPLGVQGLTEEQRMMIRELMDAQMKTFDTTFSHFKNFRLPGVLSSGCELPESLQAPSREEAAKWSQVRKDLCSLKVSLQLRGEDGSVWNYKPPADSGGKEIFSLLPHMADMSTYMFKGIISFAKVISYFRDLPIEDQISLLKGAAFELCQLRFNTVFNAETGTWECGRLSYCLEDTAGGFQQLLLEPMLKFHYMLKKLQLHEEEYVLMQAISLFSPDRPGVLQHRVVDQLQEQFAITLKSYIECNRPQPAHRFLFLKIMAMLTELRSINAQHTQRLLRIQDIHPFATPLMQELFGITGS
Sequence of Nuclear receptor subfamily 1 group I member 2 (Rattus norvegicus) (Q9R1A7 whole entry, looked up): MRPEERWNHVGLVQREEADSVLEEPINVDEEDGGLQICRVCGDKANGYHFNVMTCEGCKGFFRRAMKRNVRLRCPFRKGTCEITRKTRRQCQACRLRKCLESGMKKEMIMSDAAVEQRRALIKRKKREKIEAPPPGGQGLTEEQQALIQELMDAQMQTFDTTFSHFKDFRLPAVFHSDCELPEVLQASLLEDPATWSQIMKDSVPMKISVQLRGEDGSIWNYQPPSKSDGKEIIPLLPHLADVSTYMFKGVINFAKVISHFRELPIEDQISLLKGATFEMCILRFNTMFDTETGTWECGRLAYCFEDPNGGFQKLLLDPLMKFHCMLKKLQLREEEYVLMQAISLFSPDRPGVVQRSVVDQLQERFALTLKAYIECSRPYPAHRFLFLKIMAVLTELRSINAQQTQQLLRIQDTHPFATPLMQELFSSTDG

On to `CCC(C)C1CCCCC1=O` (centres undefined), for which the Potency result in test [1], in test [2], in test [3], in [8], in test [9] and in [11] was “inactive” throughout. Besides, the Potency result in test [12] and in test [13] was “inactive” each time. The molecule was called inactive in test [4], in test [5], in [6], in test [7] and in test [10].

Take `CCc1ccc(O)c(OC)c1`: the Potency entry in test [14], in [2], in [3], in [15], in [8] and in [9] was “inactive” in each case. The Potency result in test [16], in [11] and in test [12] was “inactive” each time. The molecule was classed as inactive in [4], in test [5], in test [6], in test [7] and in [10].

On to `O=c1cc(-c2ccccc2)oc2ccccc12`, for which the Potency in [17] is 61.1 µM (active); in test [9] it was 68.2 µM (active); in [11], 54.5 µM (active) and 24.2 µM (active); in test [13], 31.7 µM (active) and 7.92 µM (active). In addition, the Potency entry in test [3], in test [15], in test [8], in test [16] and in test [12] was “inactive” in each case. Besides, the result in [4], in test [5], in [6], in test [7] and in [10] was inactive.

For `NC(=O)c1ccc([N+](=O)[O-])cc1`, the Potency result in test [14], in [1], in [2], in [3], in [15] and in test [8] was “inactive” in each case. The Potency result in test [9], in test [16], in test [11] and in [12] was “inactive” throughout. Moreover, the call in test [4] and in [5] was inactive. The Potency in test [13] was 79.3 µM (active).

As for `CCCCOCCOCCOCc1cc2c(cc1CCC)OCO2`, the Potency entry in test [14], in test [1], in test [2], in test [3], in test [15] and in [8] was “inactive” each time. Moreover, the Potency result in test [9] and in [16] was “inactive” each time. The call in test [4], in test [5], in [7] and in test [10] was inactive. In addition, the max activation in [18] was -0.229%.

Consider `C=C1CC[C@H]2C[C@@H]1C2(C)C`, for which the Potency result in [14], in test [2], in test [3], in test [15], in test [8] and in test [9] was “inactive” throughout. In addition, the Potency entry in test [11], in [12] and in [13] was “inactive” in each case. The call in test [4], in test [5], in test [7] and in test [10] was inactive.

Regarding `CCCCCCCCCCCC`, the Potency result in test [14], in test [3], in test [15], in test [8], in test [9] and in [16] was “inactive” throughout. For the same molecule, the Potency entry in test [11], in [12] and in test [13] was “inactive” throughout. The Potency in test [1] was 68.6 µM (active). The result in [4], in [5], in [6] and in test [7] was inactive.

(Values after PubChem BioAssay (Tox21).)
